# Data from ChEMBL document CHEMBL3433997, “St. Jude Leishmania screening dataset” (2016).
# Molecular target: Solute carrier family 2, facilitated glucose transporter member 1 (Homo sapiens) (UniProt P11166)
# Assay: ST_JUDE_LEISH: Cytotoxicity at 2uM final concentration against transgenic Leishmania Mexicana promastigotes LmGLUT1 that are glucose transport deficient and complemented with the human glucose transporter GLUT1. Activity is measured by DNA content using SYBR green in vitro
# Assay type: functional
# Sequence of Solute carrier family 2, facilitated glucose transporter member 1 (Homo sapiens) (P11166 whole entry): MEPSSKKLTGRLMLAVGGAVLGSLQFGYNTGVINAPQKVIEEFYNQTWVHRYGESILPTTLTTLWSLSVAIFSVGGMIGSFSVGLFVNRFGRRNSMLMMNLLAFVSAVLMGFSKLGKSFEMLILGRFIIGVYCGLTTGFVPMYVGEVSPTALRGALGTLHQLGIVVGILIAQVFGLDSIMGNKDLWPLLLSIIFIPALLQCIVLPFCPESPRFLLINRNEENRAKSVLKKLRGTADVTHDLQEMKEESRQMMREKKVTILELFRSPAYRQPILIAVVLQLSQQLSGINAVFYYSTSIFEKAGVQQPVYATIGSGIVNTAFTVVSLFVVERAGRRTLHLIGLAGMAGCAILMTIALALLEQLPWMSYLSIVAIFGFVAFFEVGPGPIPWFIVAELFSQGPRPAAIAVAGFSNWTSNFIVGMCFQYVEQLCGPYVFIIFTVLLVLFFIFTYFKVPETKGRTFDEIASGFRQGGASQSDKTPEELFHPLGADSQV
row,Structure (SMILES),inhibition
1,COc1cc(C(C)C)ccc1C1CCN(CCCCNC(=O)c2ccc(NC(=O)c3ccc(Cl)cc3)cc2)CC1,4.4%
2,c1ccc(Nc2nc(-c3ccccn3)cs2)nc1,-0.62%
3,Nc1nc2c(ncn2OC[C@H]2COP(=O)(O)CO2)c(=O)[nH]1,-2.05%
4,COc1ccc(C=Cc2cc(=N)c3ccccc3[nH]2)cc1,3.18%
5,Cc1ccccc1Nc1nc(NCCc2ccccc2)nc2ccccc12,49.2%
6,CN1CCN(c2nsc3ccc(-c4ccc(NC(=O)Nc5cc(C(F)(F)F)ccc5F)cc4)cc23)CC1,5.16%
7,CCN(CC)CCCCCNc1c2ccc(Cl)cc2nc2ccc(OC)cc12,2.17%
8,CCCC1(NC[C@@H](O)[C@H](Cc2ccccc2)NC(=O)c2cc(NCC)cc(N3CCCCS3(=O)=O)c2)CCCCC1,-0.81%
9,Cc1nc2ccc(S(=O)(=O)Nc3ccc(C(=O)N[C@@H](CCC(=O)O)C(=O)O)cc3)cc2c(=O)[nH]1,0.38%
10,Nc1nc(N)c2c(ccc3c2cnn3Cc2cccnc2)n1,39.8%
11,Cc1ccc(-c2noc(COc3ccccc3C(=O)NC3CCCC3)n2)cc1,3.88%
12,O=C(Nc1cccc(CN2CCCN(Cc3cccc(O)c3)CC2)c1)c1ccc2ccccc2c1,1.01%
13,COc1cc(Cl)c(C)cc1-n1cc(C(=O)c2cc(Br)ccc2O)cc(C#N)c1=O,-0.77%
14,COc1ccc(CCNCCCCCCNCCc2ccc(Cl)c(Cl)c2)cc1OC,4.21%
15,O=C(c1ccc(-c2cccc(-c3nc4cc(C(F)(F)F)ccc4[nH]3)c2)cc1)N1CCCCC1CN1CCC(O)C1 (stereo unspecified),-0.47%
16,COc1ccc(CC(=O)NC(CCN2CCC3(CCc4ccccc43)CC2)c2ccc(Cl)c(Cl)c2)cc1 (stereo unspecified),0.25%
